Source: PubChem BioAssay AID540276 (National Center for Advancing Translational Sciences (NCATS), 2011)
Out of some 300,000 compounds screened, about 5,400 (1.8%) were called active. Inconclusive results (about 28%) are left out. This is one part of a sample in which actives are shown more often than they occur. Values without a mark were called inactive. Calls follow the shape of the full dose curve; tested in HEK293 cells.

Assay: qHTS for inhibitors of binding or entry into cells for Marburg Virus
Conditions: Marburg virus pseudotyped entry inhibition, cell reporter; series mostly up to 37.8 µM; activity change, negative = inhibition: at the top concentration
% is scaled to controls: 0 for no effect and ±100 for the full control effect; potency is read from the fitted curve at half-maximal effect.

SMILES | activity change, negative = inhibition | Potency
CC(NC(=O)c1ccccc1)C(=O)OCC(=O)Nc1cccc(S(=O)(=O)N2CCCC2)c1 (centres undefined) | -30.3% | –
CCOC(=O)c1ccc(NC(=O)CS(=O)(=O)c2cn(CC)c3ccccc23)cc1 | – | 8.2 µM (active)
COc1ccc(CNC(=O)C2CCN(C(=O)c3ccco3)CC2)cc1 | -12.6% [at 46.1 µM] | –
CCN(CC)c1ccc(NC(=O)c2ccc(Cl)nc2)cc1 | – | 7.08 µM (active)
CCOc1ccc(-c2nnc(-c3ccco3)o2)cc1 | – | 6.51 µM (active)
COc1ccc(OC)c(NC(=O)C2CCCN2S(=O)(=O)c2cccc3nsnc23)c1 (centres undefined) | -13.2% [at 46.1 µM] | –
OCc1ccc(-c2ccccc2)c(-c2ccccc2)c1 | -2.14% [at 46.1 µM] | –
Cc1cc(N2CCN(c3ccccc3)CC2)nc(N2CCOCC2)n1 | -28.4% [at 46.1 µM] | –
CCOc1cc(C=NNC(=O)CCCC(=O)NN=Cc2ccc(O)c(OCC)c2)ccc1O | 14.1% | –
Cc1ccccc1N(C(=O)CNC(=O)c1cccs1)C(C(=O)NC1CCCC1)c1ccncc1 (centres undefined) | -23.4% [at 46.1 µM] | –
CCCCN(C(=O)c1ccc(C)o1)c1c(N)n(CCCC)c(=O)[nH]c1=O | 5.78% | –
CC1(C)CC(=O)c2ccc(O)cc2O1 | -6.25% [at 46.1 µM] | –
CC1(C)Cc2c(cnn2-c2cccc(F)c2)C(NC(=O)c2cc[n+]([O-])cc2)C1 (centres undefined) | 0.0229% [at 46.1 µM] | –
COc1cccc(N(C(=O)CNC(=O)c2ccco2)C(C(=O)NC2CCCCC2)c2cccnc2)c1 (centres undefined) | 12% [at 46.1 µM] | –
S=C(c1ccccc1)N1CCCC1 | 27% | –
O=C1OC(Cc2ccccc2)C(c2ccccc2)C1=O (centres undefined) | 3.11% | –
Cc1cc(F)ccc1NC(=S)NCCc1ccccc1 | 6.16% [at 46.1 µM] | –
COCCCNCCOCCOc1ccc(Cl)cc1Br | – | 11.6 µM (active)
Cc1nn(-c2ccccc2)c(C)c1NC(=O)COC(=O)Cc1ccccc1 | -0.499% | –
OC1CCCN(c2ncnc3c2nnn3Cc2c(F)cccc2Cl)C1 (centres undefined) | – | 10 µM (active)
COc1ccc(S(=O)(=O)NCCc2c[nH]c3ccccc23)cc1OC | -2.61% [at 46.1 µM] | –
O=C(OCCOc1ccccc1F)c1cc(S(=O)(=O)N2CCOCC2)ccc1F | -2.85% [at 46.1 µM] | –
CC1(C)C(=O)CCC2(C)C1=CCC1C2C(=O)CC2(C)C1CCC2(O)C(=O)CO (centres undefined) | -26.4% | –
Cc1cc(C)c(C)c(S(=O)(=O)Nc2cccnc2)c1C | -4.45% [at 46.1 µM] | –
O=C(Nc1c(Br)cc2c(c1Br)Cc1cc([N+](=O)[O-])ccc1-2)C(Cl)Cl | 12.8% | –
O=C(COc1ccc(S(=O)(=O)N2CCOCC2)cc1Cl)N1CCOCC1 | 5.41% [at 46.1 µM] | –
COCCCn1c(SCC(=O)Nc2ccccc2)nnc1-c1ccncc1 | -0.876% [at 46.1 µM] | –
CNC(=O)C1CC(=O)N(c2ccc(OCC(=O)Nc3ccccc3C)cc2)C1 (centres undefined) | 5.17% | –
CCN(CC(=O)Nc1c(F)cccc1F)C(=O)Cc1cccs1 | 4.83% [at 46.1 µM] | –
